# Screens as filed in PubChem.
# Sampled rows, rich in hits. Any-hit rate of the full collection: about 1.8%.
# HEK293 tox = cytotoxicity in counter-screen for GLP-1R inverse agonists; HEK293 cAMP-luciferase reporter cells, luminescence, 24 h; Potency, µM (highest dose often 38.3 µM), inactives show at the highest dose activity change, negative = inhibition, hits mostly inhibitors; 0.13% of 410,000 active; AID 624418;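 note: loss of luciferase light is scored as toxicity; % is set by controls: 0 for no effect and ±100 for the full control effect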
#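 Seeding density was 200 cells/uL; after overnight-length (12 h) culture, 23 nL compounds went on for 24 h at 37 °C. Readout used a luciferase detection reagent, luminescence taken after 12 min at room temperature.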
# GLP1R inv ag = inverse agonists of human GLP-1 receptor; P43220; HEK293 GLP-1R CRE-luciferase, luminescence, 24 h; GLP-1R form is constitutively active; Potency, µM (titrated, usually from 38.3 µM), inactives show at the top dose activity change, negative = inhibition, actives largely listed as inhibitors; 1.6% of 410,000 active; note: % is set by controls: 0 for no effect and ±100 for the full control effect; nearly all actives have a fitted effect of over 55% in size
#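 Stable HEK293 clone (constitutively active GLP-1R + cAMP-response luciferase); 200 cells/uL plated, 12 h pre-culture, compound 24 hr, 37 deg C/5% CO2; detection reagent 12 min RT; luminescence.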
# GLP-1R agonist = activates the human GLP-1 receptor | Potency, µM (series often up to 45.6 µM), for inactives: at the top dose activation, usual class: activators | P43220 | AID 624172 | HEK293 GLP-1R CRE-luciferase, luminescence, 4-6 h; cells express a hypersensitive GLP-1R form | 0.007% of 380,000 active; note: % of control where 0% means no effect
# Tb PFK inh-1 = T. brucei PFK enzyme inhibition; O15648; T. brucei PFK, ADP-Glo luminescence; Potency, µM (top dose mostly 57.5 µM), inactives show top-dose activity, negative = inhibition, actives largely listed as inhibitors; 0.17% of 330,000 active; AID 485367;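 note: 0% = uninhibited 1x PFK enzyme wells and -100% = no-enzyme wells; nearly all actives have a fitted effect of over 60% in size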
#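 Luminescent ADP detection (ADP-Glo, two-step: ATP depletion then ADP-to-ATP conversion for luciferase) reported PFK activity after 45 min room-temperature reaction of 1.25 nM enzyme with 0.5 mM F6P and 0.1 mM ATP at pH 8.0.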
# PGK inhibitor = T. brucei PGK inhibition; P07378; PGK/GAPDH coupled, Kinase-Glo luminescence, 60 min; 0.043% of 380,000 active; Potency, µM (highest dose often 57.5 µM), for the others: at the top dose activity change, negative = inhibition, usual class: inhibitors; note: % is set by controls: 0 for no effect and ±100 for the full control effect; nearly all actives have a fitted effect of over 60% in size
#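 Recombinant glycosomal PGK reaction used 1,3-bisphosphoglycerate generated in-well by GAPDH (100nM final) in 100mM TEA pH 7.6, 5mM MgCl2, 0.01% Tween-20. After 60 minutes at room temperature, ATP was read by Kinase-Glo Plus luminescence end-point.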
# Pin1 inh = human Pin1 inhibition | Q13526 | Pin1 FP peptide displacement, HiFluor488, 10 min | Potency, µM (highest dose often 115 µM), for inactives: at the top dose activity, negative = inhibition, actives largely listed as inhibitors | 0.009% of 390,000 active; active = well fitted inhibition curve with a large enough effect in the polarisation, with a control signal flat, not every such curve was filed as active; inconclusive = small, poorly fitted or top-dose-only effect, or effect the other way, or a change in a side signal; inactive = no such curve, though single readings can be large or run the other way; the % refers to the polarisation; note: % is set by controls: 0 for no effect and ±100 for the full control effect
# Target sequence (Q13526 whole entry, looked up): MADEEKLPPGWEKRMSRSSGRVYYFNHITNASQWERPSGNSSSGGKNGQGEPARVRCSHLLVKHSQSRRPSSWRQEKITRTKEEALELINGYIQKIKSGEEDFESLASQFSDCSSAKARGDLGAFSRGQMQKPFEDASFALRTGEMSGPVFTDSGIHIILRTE
# Tb PFK KinaseGlo = inhibits T. brucei PFK measured by ATP depletion | shares compounds with Tb PFK inh-1 | Tb PFK enzyme, ATP depletion, Kinase-Glo Plus luminescence | Potency, µM (titrated, usually from 57.5 µM), for the others: at the top dose inhibition | 47% of 1,100 active | AID 504636; calls by dose curve; note: nearly all actives have a fitted effect of over 60% in size
# Tb PFK inh-2 = validation of T. brucei phosphofructokinase inhibitors; shares compounds with Tb PFK inh-1; purified T. brucei PFK, ADP-Glo luminescence, 45 min; Potency, µM (highest dose often 57.5 µM), without a hit: at the top dose activity change, negative = inhibition, hits mostly inhibitors; 41% of 1,100 active;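 note: plate controls were full PFK enzyme control for no effect and no enzyme control for full effect; nearly all actives have a fitted effect of over 60% in size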
# * = called active by the depositor; i = inactive; ? = inconclusive; . = no result shown. Unless noted, calls come from the whole dose curve; as a rule, active = well fitted curve in the direction sought with a large enough effect; inconclusive = small, poorly fitted or top-dose-only effect, or another doubt; inactive = no such curve, though single readings can be large; an effect the other way counts as inactive or inconclusive. Potency is the fitted concentration of half-maximal effect.
SMILES,HEK293 tox,GLP1R inv ag,GLP-1R agonist,Tb PFK inh-1,PGK inhibitor,Pin1 inh,Tb PFK KinaseGlo,Tb PFK inh-2
COC(=O)c1cc2ccsc2n1CC(=O)Nc1cc(Cl)ccc1OC,?,?,2.3%,-2.7%,1.1%,47.3%,.,.
Cc1ccc(NC(=O)CSc2ncc3ccccn23)cc1C,-15.6%,6.1%,8.0%,9.53µM*,-3.2%,-5.1%,?,-17.7%
Nc1nc(=S)c2ncn(C3CCCC3)c2[nH]1,-16.4%,-14.5%,9.8%,?,-5.5%,-5.4%,?,?
CCN(c1ccccc1)S(=O)(=O)c1cccc(C(=O)NCc2cccnc2)c1,-26.0%,?,3.6%,-16.4%,2.3%,0.1%,.,.
Cc1cccc(Cn2c(C)c(C)c3cc(C(=O)NCc4ccco4)ccc32)c1,?,?,.,.,-9.1%,26.1%,.,.
Nc1nc(SCc2ccc(Cl)c(Cl)c2)n[nH]1,0.3%,37.6%,24.3%,13.5µM*,-8.2%,-10.6%,9.53µM*,13.5µM*
CC(c1nc2ccccc2c(=O)[nH]1)N(C)CCOc1ccc(Cl)cc1 (stereo not drawn),11.5%,?,20.6%,-3.2%,-2.5%,-0.5%,.,.
COc1ccc(C2NCc3ccc4c(c3-n3cccc32)OCO4)cc1O (stereo not drawn),?,?,3.1%,-4.6%,i,-0.2%,.,.
O=C1Nc2ccccc2C(=O)C1(Cl)Cc1ccccc1 (stereo not drawn),-1.8%,2.0%,-10.9%,?,-2.0%,2.0%,10.7µM*,13.5µM*
CCn1c(CCNC(=O)c2ccc(OC)cc2)nnc1SCc1ccc(Cl)c(Cl)c1,?,?,-2.2%,16.9µM*,-5.4%,2.5%,12µM*,23.9µM*
Oc1cccc2cccnc12,.,.,-0.1%,1.2%,.,0.8%,.,.
Cc1cc(F)ccc1NCc1ccc([N+](=O)[O-])cc1,16.4%,?,10.1%,?,-9.6%,-9.2%,?,?
O=c1cc(-c2ccc(O)cc2)oc2c(C3O[C@H](CO)[C@@H](O)[C@H](O)[C@H]3O)c(O)cc(O)c12 (stereo partly drawn),-10.4%,26.7%,-4.2%,-26.4%,-5.6%,?,.,.
O=C(Cc1ccc(Cl)c(Cl)c1)NCC1(N2CCOCC2)CCCCC1,-1.4%,?,-2.9%,-21.0%,3.5%,?,.,.
O=C(CSc1nc(-c2ccc(F)cc2)nc2c1Cc1ccccc1O2)Nc1cccc(C(=O)O)c1,9.1%,-11.5%,0.1%,?,?,?,?,?
O=C(N/N=C/C=C/c1ccc([N+](=O)[O-])cc1)C1COc2ccccc2O1 (stereo not drawn),5.2%,?,1.6%,12µM*,9.0%,-7.9%,13.5µM*,23.9µM*
O=C(COC(=O)CCOc1ccccc1)NCc1ccco1,-0.3%,-1.0%,-3.0%,?,-12.3%,?,?,?
Cc1ccc(Nc2nc3ccccc3[nH]2)nc1,?,?,7.3%,0.0%,3.5%,-2.1%,.,.
COc1ccc(NC(=O)CN(C)C(=O)c2cc3c(s2)CCC3)cc1,-11.4%,-6.9%,-0.1%,?,?,.,?,?
O=C(Nc1ccccc1)Oc1ccccc1N1CCOCC1,?,-12.4%,0.2%,1.1%,-1.0%,2.3%,.,.
CCN1CCN(C(=S)c2ccc(OC)cc2)CC1,10.3%,2.1%,0.3%,?,-9.9%,1.7%,26.9µM*,33.8µM*
CC(=O)N[C@@H]1c2c(ccc3ccccc23)OC[C@@H]1COC(C)=O,2.2%,6.9%,8.8%,?,-8.5%,0.4%,-30.3%,?
